Test results from PubChem BioAssay (NCATS).
Values joined by “and” are separate entries in the source; they are usually repeats but may differ in a detail not shown here. Identical values can stand only once. Results filed as inconclusive are left out. Unmarked numbers belong to inactive results. Active and inactive are the calls of the source. Calls come from the whole dose curve; as a rule, active = well fitted inhibition curve with a large enough effect; inconclusive = small, poorly fitted or top-dose-only effect; inactive = flat fitted curve, though single readings scatter.

Columns and labels:
[1] = Drug repurposing screens with cells derived from glioblastoma tumor samples (AID 1345199); details: GBM patient neurospheres viability, ATP luminescence, 48 h; note: nearly all actives have a fitted effect of over 40% in size
Method in brief: (§1)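 Four patient lines of CD133+ GBM neurospheres were screened at several concentrations; hits were retested in those lines plus three slower-growing GBM lines, using 48-hour treatment and ATP-based viability.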

astro = control astrocytes; assay: as above; details: viability, ATP luminescence, 48 h; series mostly up to 45.9 µM
Method in brief: as §1

[2] = at 45.9 µM (top of the series), tumour line B
[3] = at 45.9 µM (top of the series), tumour line D
[4] = at 46 µM (top of the series), tumour line A
[5] = at 46.1 µM (top of the series), tumour line C
% is set by controls: 0 for no effect and ±100 for the full control effect; potency is the fitted concentration of half-maximal effect.

| SMILES | activity, negative = cell killing [1, 2] | activity, negative = cell killing [1, 3] | activity, negative = cell killing [1, 4] | activity, negative = cell killing [1, 5] | Potency (astro) | Potency ([1]; tumour line A) |
| --- | --- | --- | --- | --- | --- | --- |
| CC1(O)CCC(C(C)(C)O)CC1 (stereo not given) | -1.19% | -26.4% | -16.9% | 9.01% | inactive | – |
| COc1ccc(/C=C/C(=O)OCCC(C)C)cc1 | 1.41% | -11.4% | 4.4% | -1.14% | inactive | – |
| O=C1/C(=C\c2cccs2)CCC/C1=C\c1cccs1 | -19.7% | -28.6% | – | -23.9% | inactive | 25.1 µM (active) |
| CCOC(=O)[C@@H](N)CS | -8.18% | -11.2% | -24.4% | 1.04% | inactive | – |
| COc1ccc2c(=O)c(C)c(-c3ccccc3)oc2c1CN(C)C | -11.5% | -20.7% | – | -17.7% | inactive | 20 µM (active) |
| CC(=O)O[C@@H]1CC2CCC1(C)C2(C)C (stereo not given in full) | -4.03% | -12.8% | -12.3% | -4.87% | inactive | – |
| NC[C@@H]1O[C@H](O[C@H]2[C@@H](O)[C@H](O[C@@H]3[C@@H](O)[C@H](N)C[C@H](N)[C@H]3O[C@H]3O[C@H](CO)[C@@H](O)[C@H](O)[C@H]3N)O[C@@H]2CO)[C@H](N)[C@@H](O)[C@@H]1O | -4.51% | -15.7% | -10.6% | -32.1% | inactive | – |
| CCCCCCCCCCCC(=O)OCC(O)CO (stereo not given) | -6.19% | -1.8% | -27.7% | -2.49% | inactive | – |
| O=C1c2c(O)cccc2[C@H]([C@@H]2O[C@H](CO)[C@@H](O)[C@H](O)[C@H]2O)c2cc(CO)cc(O)c21 | -6.89% | -4.21% | -19.8% | -2.48% | inactive | – |
| FCOC(C(F)(F)F)C(F)(F)F | -14% | -24.3% | -28% | -24.9% | inactive | – |
| CC(CNC(=O)c1cccnc1)NC(=O)c1cccnc1 (stereo not given) | -10.6% | -9.97% | -56.9% | -14.1% | inactive | – |
| COc1cc2c(cc1OC)[C@@H](Cc1cc(OC)c(OC)c(OC)c1)[N+](C)(CCCOC(=O)CC/C=C/CCC(=O)OCCC[N+]1(C)CCc3cc(OC)c(OC)cc3[C@H]1Cc1cc(OC)c(OC)c(OC)c1)CC2 (stereo not given in full) | -17.7% and -2.67% | -12.5% and -11.6% | -22.5% | -14.7% and -8.1% | inactive | – |
| F[Si-2](F)(F)(F)(F)F | 5.47% | -3.02% | -17.6% | 30.2% | inactive | – |
| C[C@]12CC[C@@H]3c4ccc(O)cc4CC[C@H]3[C@@H]1CC[C@@H]2OP(=O)(O)O | -7.23% | -13% | -23.9% | 22.6% | inactive | – |
| O=C(O)[C@H]1C(=CCO)O[C@H]2CC(=O)N12 | -8.67% | -21.6% | -18.4% | -12.5% | inactive | – |
| CCCCC[C@H](O)/C=C/[C@@H]1[C@H]2C/C(=C/CCCC(=O)O)O[C@H]2C[C@H]1O | -2.96% | 0.816% | -14.4% | -18.7% | inactive | – |
| CC(=O)[O][Al][O]C(C)=O | -5.15% | -14.6% | -26.4% | -11.8% | inactive | – |
| O=C(O)[C@H]1CN(C/C=C/P(=O)(O)O)CCN1 | -1.77% | 1.08% | -25.5% | -5.57% | inactive | – |
| CC1(C)S[C@@H]2[C@H](N3C(=O)C(c4ccccc4)NC3(C)C)C(=O)N2[C@H]1C(=O)O (stereo not given in full) | -8.88% | -1.4% | -5.42% | -5.2% | inactive | – |
| OCCCNc1ccccc1 | 1.67% | -0.692% | -52.2% | -9.32% | inactive | – |
